Only some compounds are listed: those with a hit (about 1.4% of all), similar ones and a draw of the others.
BH1578 lux ind – quorum light induction in luxS cqsA deficient V. cholerae; 350,000 tested, 0.16% active; activation, % at 18.7 µM; V. cholerae BH1578 lux reporter, luminescence, 6 h; AID 588436; in the data active means activation mostly above about 9.7%, no sharp cut-off; inconclusive means no clear call, values can overlap the other calls; inactive means mostly below about 3.7%
PrP UTR inh – inhibition of PrP 5' UTR reporter expression | inhibition, % (concentration not given with the values) | 340,000 tested, 0.35% active | cell-based PrP 5' UTR mRNA reporter, plate reader; in the data active means inhibition above about 52%
PrPC surface inh – reduces human prion protein on the cell surface | cell surface PrPC, TR-FRET read-out | AID 720596 | inhibition, % at 13.8 µM | 370,000 tested, 0.43% active; in the data active means inhibition above about 24%
SSB-PriA inh – blocks PriA binding to SSB C-terminal tail; inhibition, % at 33 µM; 430,000 tested, 0.6% active; AID 1272365; AlphaScreen SSBct-PriA binding, biotinylated peptide; in the data active means inhibition mostly above about 37%, no sharp cut-off; inactive means mostly below about 20%
FadD28 FP inh – blocks FadD28 binding to the bisubstrate probe. 360,000 tested, 0.22% active. inhibition, % at 12.5 µM. fluorescence polarization; in the data active means inhibition above about 8.5%, passing the limit was not always enough; inconclusive means no clear call, values can overlap the other calls
PrP 5UTR single – prion 5' UTR mRNA inhibition, cherry-pick retest; 1,100 tested, 48% active; shares compounds with PrP UTR inh; inhibition, % at 2.5 µM; AID 504592; cell-based prion protein 5' UTR reporter, plate reader; in the data active means inhibition above about 54%; inconclusive means no clear call, values can overlap the other calls
A number is an active result; . = inactive; ? = inconclusive; / = no result given.

SMILES	BH1578 lux ind	PrP UTR inh	PrPC surface inh	SSB-PriA inh	FadD28 FP inh	PrP 5UTR single
COc1cc(C(=O)Nc2c(C(=O)O)[nH]c3ccccc23)cc(OC)c1OC	.	.	.	.	.	/
Cc1cc([N+](=O)[O-])c2ccccc2[n+]1[O-]	.	87.4	/	.	.	97.7
Cc1cc(SC(C)C(=O)NCC(=O)Nc2ccc(F)c(F)c2F)nc2ccccc12 (stereo unspecified)	.	.	.	.	.	/
COc1ccc2c(C)cc(SC3CCOC3=O)nc2c1 (stereo unspecified)	.	.	.	.	.	/
C=C1C(=O)O[C@H]2[C@H]1[C@H](OC(=O)CC(=O)O[C@@H]1C[C@@H](C)[C@@H]3C=CC(=O)[C@@]3(C)[C@H]3OC(=O)C(=C)[C@H]13)C[C@@H](C)[C@H]1C=CC(=O)[C@]12C	.	.	.	.	.	/
COc1ccc(NC(=O)C(=O)NCC(c2ccco2)N2CCc3ccccc32)cc1 (stereo unspecified)	.	53	/	.	.	80
CN(C)Cc1cc(C(C)(C)C)cc(N2CCOCC2)c1O	.	.	.	.	/	/
CN(C1CC1)S(=O)(=O)c1ccc(C(=O)Nc2nc(-c3ccc4c(c3)CCCC4)cs2)cc1	/	/	/	.	/	/
Cc1ccc(C(=O)CSc2nc(C(C)C)nc3ccccc23)cc1	.	.	.	.	.	/
CCOc1ccc(NC(=O)CCc2csc(NC(=O)Nc3ccccc3)n2)cc1	/	/	/	.	/	/
CC(C)(C)c1ccc(-c2cc(N)n[nH]2)cc1	.	64	.	.	.	?
COc1ccccc1NC(=S)N(Cc1ccccc1)Cc1cccs1	.	67	.	.	.	.
Cc1ccc(-n2c(-c3nn(C)cc3Cl)n[nH]c2=S)cc1	.	.	.	.	.	/
Cc1cccc(CSC(=N)N)c1	.	52.5	.	.	.	.
COc1ccc(C2=Nn3c(nnc3-c3ccccc3)SC2)cc1OC	.	.	.	.	.	/
COc1ccc(CC(=O)Oc2ccccc2C)cc1	.	58	.	.	.	.
Cc1nc(N)nc(N)c1-c1ccc(Cl)c(Cl)c1	/	57.7	.	.	.	.
COc1ccc(-c2cc(NCc3ccccn3)n3ncnc3n2)cc1	.	.	.	.	.	/
C=CCNc1nc(N)c(C(=O)Nc2cc(C)on2)s1	.	.	.	.	.	/
CS(=O)(=O)N1CCCC1C(=O)Nc1nnc(-c2cccc(Cl)c2)o1 (stereo unspecified)	/	/	/	.	/	/
CCn1c(SCC(=O)Nc2ccc(N(C)C)cc2)nnc1-c1cccc(C)c1	.	64	.	.	.	.
Cc1nn(CCc2nn[nH]n2)c2nc(-c3ccc(C4CCCCC4)cc3)cc(C(F)(F)F)c12	.	63	.	.	14	.
NNC(=S)NC1CCCCC1	.	80	.	.	.	.
CN1c2ccccc2C(C)(C)C12C=Nc1c(cc(N3CCOCC3)c3ccccc13)O2 (stereo unspecified)	.	.	.	.	.	/
O=C(O)c1ccc(O)c2ncccc12	.	/	.	/	.	/
SMILES	BH1578 lux ind	PrP UTR inh	PrPC surface inh	SSB-PriA inh	FadD28 FP inh	PrP 5UTR single
Cn1nnc2c(NC3CCCCC3)ncnc21	/	/	/	.	/	/
CCCCN1C=C(C(=O)c2ccccc2)C(=O)CC1	.	.	.	.	.	/
C[C@H]1[C@@H](OS(=O)(=O)O)C[C@@H]2C[C@H]([C@@H](O)c3cc(=O)[nH]c(=O)[nH]3)NC3=NC[C@H]1N32	.	61	/	.	.	66
COc1ccc(OC)c(N/C=C/C(=O)c2ccccc2)c1	.	81	.	.	.	61
COc1ccc(C2NC3=C(CCC3)C3(C#N)C(OC)(OC)N=C(N)C23C#N)cc1 (stereo unspecified)	.	53	/	.	.	?
Cc1ccc(CSCc2ccc(-c3nc(-c4cccs4)no3)o2)cc1	/	/	/	.	/	/
CN1CCN(N=Cc2cccc(Cl)c2Cl)CC1	/	/	/	.	/	/
Cc1cc(C)c2nc(NNC(=O)c3ccc(S(=O)(=O)N4CCc5ccccc5C4)cc3)sc2c1	.	.	.	.	.	/
COc1ccc(NC(=O)C(=O)NCCc2ccc(N3CCCC3)cc2)cc1OC	/	/	/	.	/	/
COC(=O)c1ccc(CN2C(=O)NC(CC(C)C)C2=O)cc1 (stereo unspecified)	.	81	.	.	.	.
Cc1nc2c(-c3ccc(Cl)cc3)cnn2c(N)c1-c1ccc(F)cc1	.	56	.	.	.	.
CCc1ccc(NC(=O)c2cnn3ccccc23)cc1	.	51	.	.	.	?
CN(C)c1ccc2c(c1)C(=NO)c1ccccc1-2	.	68	/	53	.	.
CCN(CC)Cc1cc(C(C)(C)C)cc(N2CCOCC2)c1O	/	73	.	.	.	.
CN(C)C=Nc1ncnc2c1cnn2-c1ccc(C(F)(F)F)cn1	/	/	/	.	/	/
CSc1ccc(CN(C)C(C)C(=O)Nc2ccc(F)c(F)c2F)cc1 (stereo unspecified)	.	53	.	.	.	.
O=C1OCCN1C(=O)[C@H]1[C@H](c2ccccc2)C(c2ccc(F)cc2)=NN1c1ccc(Br)cc1	.	67	.	.	.	.
COc1ccc(OC)c2[nH]c(=O)c(CCNC(=O)COc3ccccc3)cc12	.	57	.	.	.	.
CC(C)(C)NC(=S)N1CCC(C(=O)c2ccc(Cl)cc2)CC1	.	55.7	.	.	.	.
CC(=O)O[C@H]1C[C@@H]2OC3C=C(C)CCC3(C)[C@@]1(C)[C@@]21CO1 (stereo partly specified)	.	72	88	.	.	59
Cc1ccc(-c2cc(N)n[nH]2)cc1	.	.	.	.	.	/
CCCC[C@@H](C)C[C@@H](C)C(=O)N(C)[C@@H](CC(C)C)C(=O)N[C@H](C(=O)N(C)[C@H](C(=O)N1C[C@@H](O)C[C@H]1C(=O)N1C(=O)C=C[C@@H]1C)C(C)C)C(C)OC(C)=O (stereo partly specified)	.	85	/	.	.	96
CCN(CC)CCNC(=S)NC(=O)c1cn(-c2ccccc2)nc1-c1ccc(OC)cc1	.	67.2	.	.	.	.
CCC(=O)Nc1cc2nn(-c3ccc(C)cc3)nc2cc1C	.	68	.	.	.	62
O=C(CSc1ncnc2ccccc12)Nc1cc(S(=O)(=O)N2CCCCC2)ccc1Cl	.	.	.	.	.	/
SMILES	BH1578 lux ind	PrP UTR inh	PrPC surface inh	SSB-PriA inh	FadD28 FP inh	PrP 5UTR single
CCc1ccn2cc(-c3cc(-c4ccccc4)no3)nc2c1	.	71	.	.	.	82
O=C(CSc1ccc(F)cc1)NCCc1nc2c(c(C(F)(F)F)n1)COCC2	/	/	/	.	/	/
CN(CC(=O)Nc1cccc(F)c1)CC(=O)Nc1cc(S(=O)(=O)N2CCOCC2)ccc1Cl	.	.	.	.	.	/
Cc1[nH][nH]c(=O)c1C(c1cc(Br)ccc1O)c1c(C)[nH][nH]c1=O	.	.	.	.	.	/
Oc1cc2c(cc1CN1CCc3ccccc3C1)OCO2	.	.	.	.	.	/
Clc1ccc(OCc2nc(-c3ccccn3)no2)c(Br)c1	/	.	.	.	.	/
CO[C@@]12[C@@H]3N[C@@H]3CN1C1=C(C(=O)C(N)=C(C)C1=O)[C@@H]2COC(N)=O	.	.	.	.	.	/
CCOC(=O)N1CCN(C(=O)C(CC)n2nc(C)c3sc4ccccc4c3c2=O)CC1 (stereo unspecified)	.	81.3	.	.	.	.
CN1CCN(c2ccc([N+](=O)[O-])c3no[n+]([O-])c23)CC1	.	79	.	/	.	86
O=C(Nc1ccc2c(c1)N(C(=O)C1CCCC1)CC2)c1cccs1	/	/	/	.	/	/
CO/N=C/c1ccc(N2CCN(C(=O)c3ccc(F)cc3)CC2)c([N+](=O)[O-])c1	.	.	.	/	.	/
O=S(=O)(NCCn1ccnc1-c1ncccn1)c1ccc(OC(F)(F)F)cc1	/	/	/	.	/	/
COc1cccc(-c2nc3n(n2)C(c2cccs2)C(C(=O)Nc2cccnc2)=C(C)N3)c1 (stereo unspecified)	.	85	.	.	.	.
Cc1c(C(=O)OC2CCCC2)[nH]c2c1C(=O)CC(c1ccco1)C2 (stereo unspecified)	.	61	.	.	.	73
CC(C)CCN(C(=S)Nc1cccc(F)c1)C1CCN(C(C)C)CC1	.	79	.	.	.	.

Source: PubChem BioAssay
